# Earlier results in PubChem BioAssay AID977611.
# Screen size: about 3,900 compounds; about 3,900 (100%) were called active. No cut-off is given here; in the data, nearly all actives have Kd up to about 4200 µM. So high a share suggests a set chosen from earlier hits. Some of the results follow. Starred links: 1 amine or outer side, 2 acyl side, 3 side chain; linkers in the order of their positions; H or OH if unused. *1 amine or outer side, *2 acyl side, *3 side chain or, on linkers, in order; H or OH if unused. Positions of bridges follow the written chain, without caps; N, C: chain ends. Where a SMILES comes first, the peptide text is derived from it. Non-standard residues stand in square brackets, D forms with d. Square brackets hold non-standard residues; d marks the D form. Residues, ends and D or L forms follow the SMILES beside them. Bridges are numbered along the chain shown (N, C = ends). Peptide text beside a SMILES is read from it. [ ]: non-standard residue; d: D form. Orn(CH(NH2)2) = NC(N)NCCC[C@H](N)C(=O)O; X1 = O=C([C@@H]1CC[C@H](O)N1[*:1])[*:2]; TBMB = c1c(C[*:1])cc(C[*:3])cc1C[*:2]
# Test: PubChem AID 977611
# Conditions: PDB protein-ligand complexes, literature Kd
structure (smiles),measurement,setting,value
CC(C)[C@H](NC(=O)[C@H](CCC(N)=O)NC(=O)[C@@H](NC(=O)[C@H](CCC(=O)O)NC(=O)[C@H](CCCNC(N)N)NC(=O)[C@H](CCCNC(N)N)NC(=O)[C@@H](NC(=O)[C@H](CCCNC(N)N)NC(=O)[C@H](CO)NC(=O)[C@H](CO)NC(=O)[C@@H](N)CCCNC(N)N)[C@@H](C)O)[C@@H](C)O)C(=O)O (H-[Orn(CH(NH2)2)]SS[Orn(CH(NH2)2)]T[Orn(CH(NH2)2)][Orn(CH(NH2)2)]ETQV-OH),Kd,"protein: second PDZ domain of MAGI-1 (Membrane-associated guanylate kinase), PDB entry 2kpl",0.23 µM (active)
CC(C)C[C@H](NC(=O)[C@H](CCCNC(N)N)NC(=O)[C@@H](NC(=O)[C@H](CC(=O)O)NC(=O)[C@@H](N)CCC(N)=O)[C@@H](C)O)C(=O)O (HELM PEPTIDE1{Q.D.T.[NC(N)NCCC[C@H](N[*:1])C(=O)[*:2]].L}$$$$V2.0),Kd,"protein: Na(+)/H(+) exchange regulatory cofactor NHE-RF1, PDB entry 2m0u",0.365 µM (active)
same,Kd,"protein: Na(+)/H(+) exchange regulatory cofactor NHE-RF1, PDB entry 2m0v",1.08 µM (active)
CC(C)C[C@H](NC(=O)[C@H](C)NC(=O)[C@H](CC(=O)O)NC(=O)[C@H](CC(C)C)NC(=O)[C@@H](N)CC(=O)O)C(=O)N[C@@H](CC(C)C)C(=O)N[C@@H](C)C(=O)N[C@@H](CC(=O)O)C(=O)N[C@@H](CC(C)C)C(=O)N[C@@H](CCC(=O)O)C(=O)O (H-DLDALLADLE-OH),Kd,"protein: Alpha-parvin, PDB entry 2k2r",1300 µM (active)
CSCC[C@H](NC(=O)[C@H](CC(C)C)NC(=O)[C@H](C)NC(=O)[C@H](CC(=O)O)NC(=O)[C@H](CC(C)C)NC(=O)[C@H](C)NC(=O)[C@H](C)NC(=O)[C@@H](NC(=O)[C@H](C)NC(=O)[C@H](C)N)[C@@H](C)O)C(=O)N[C@@H](C)C(=O)N[C@@H](CO)C(=O)N[C@@H](CC(C)C)C(=O)O (H-AATAALDALMASL-OH),Kd,"protein: Protein-tyrosine kinase 2-beta, Pyk2 FAT domain, PDB entry 3u3f",8 µM (active)
CSCC[C@H](NC(=O)[C@H](CC(C)C)NC(=O)[C@H](CCC(=O)O)NC(=O)[C@H](CC(=O)O)NC(=O)[C@H](CC(C)C)NC(=O)[C@H](CCC(=O)O)NC(=O)[C@H](CCCNC(N)N)NC(=O)[C@@H](N)[C@@H](C)O)C(=O)N[C@@H](C)C(=O)N[C@@H](CO)C(=O)N[C@@H](CC(C)C)C(=O)N[C@@H](CO)C(=O)O (H-T[Orn(CH(NH2)2)]ELDELMASLS-OH),Kd,"protein: Focal Adhesion Targeting Domain(FAT), PDB entry 1ow6",4 µM (active)
same,Kd,"protein: Focal Adhesion Targeting Domain(FAT), PDB entry 1ow7",4 µM (active)
CC(C)C[C@H](NC(=O)[C@H](CCC(=O)O)NC(=O)[C@H](CC(C)C)NC(=O)[C@H](CC(C)C)NC(=O)[C@H](CC(C)C)NC(=O)[C@H](CCCNC(N)N)NC(=O)[C@H](CC(=O)O)NC(=O)[C@H](CC(C)C)NC(=O)[C@H](CCC(=O)O)NC(=O)[C@H](CO)NC(=O)[C@@H](N)CC(C)C)C(=O)N[C@@H](CC(N)=O)C(=O)O (H-LSELD[Orn(CH(NH2)2)]LLLELN-OH),Kd,"protein: Focal Adhesion Targeting Domain(FAT), PDB entry 1ow8",4 µM (active)
CC(C)[C@H](NC(=O)[C@H](CCC(N)=O)NC(=O)[C@@H](NC(=O)[C@H](CCC(=O)O)NC(=O)[C@H](CC(N)=O)NC(=O)[C@H](CCCNC(N)N)NC(=O)[C@H](CCC(N)=O)NC(=O)[C@H](CCCNC(N)N)NC(=O)[C@@H](NC(=O)[C@H](CCCNC(N)N)NC(=O)[C@@H]1CC[C@H](O)N1)[C@@H](C)O)[C@@H](C)O)C(=O)O (H-[X1][Orn(CH(NH2)2)]T[Orn(CH(NH2)2)]Q[Orn(CH(NH2)2)]NETQV-OH),Kd,"protein: Disks large homolog 1, PDB entry 2m3m",9.63 µM (active)
CC(C)C[C@H](NC(=O)[C@H](C)NC(=O)[C@H](C)NC(=O)[C@H](CC(C)C)NC(=O)[C@H](CCCNC(N)N)NC(=O)[C@H](CCCNC(N)N)NC(=O)[C@H](CO)NC(=O)[C@H](CC(C)C)NC(=O)[C@H](CCC(N)=O)NC(=O)[C@H](CC(=O)O)NC(=O)[C@@H](N)CCC(=O)O)C(=O)N[C@@H](CCCNC(N)N)C(=O)N[C@@H](CC(N)=O)C(=O)O (H-EDQLS[Orn(CH(NH2)2)][Orn(CH(NH2)2)]LAAL[Orn(CH(NH2)2)]N-OH),Kd,"protein: Vacuolar protein sorting-associating protein 4A, PDB entry 2jq9",33.4 µM (active)
CSCC[C@@H]1NC(=O)[C@H](CCC(=O)O)NC(=O)[C@H](Cc2ccc(O)cc2)NC(=O)[C@H](CO)NC(=O)[C@H](CC(=O)O)NC(=O)[C@H](C)NC(=O)CNC(=O)[C@@H](N)CSSC[C@@H](C(=O)O)NC(=O)[C@H](CCCCN)NC(=O)[C@H](CCCNC(N)N)NC(=O)[C@H](C(C)C)NC(=O)CNC(=O)[C@H](CC(=O)O)NC(=O)[C@H](CCC(=O)O)NC(=O)[C@H](CCC(=O)O)NC1=O (H-CGADSYEMEEDGV[Orn(CH(NH2)2)]KC-OH; disulfide 1-16),Kd,"protein: mAb175 Antibody targeting a locally misfolded region of tumor associated EGFR, PDB entry 3g5y",0.035 µM (active)
same,Kd,"protein: mAb806 Antibody targeting a locally misfolded region of tumor associated EGFR, PDB entry 3g5v",0.016 µM (active)
CC(C)[C@@H]1NC(=O)[C@H](CCC(=O)O)NC(=O)[C@H](Cc2ccc(O)cc2)NC(=O)[C@H](CCCNC(N)N)NC(=O)[C@H](CO)NC(=O)[C@@H](NC(=O)[C@H](C)N)CSCc2cc3cc(c2)CSC[C@H](NC(=O)[C@H](CC(=O)O)NC1=O)C(=O)N[C@@H](CCCNC(N)N)C(=O)NCC(=O)N[C@@H](CCCNC(N)N)C(=O)NCC(=O)N[C@@H](CO)C(=O)N[C@@H](C)C(=O)N[C@H](C(=O)O)CSC3 (H-ACS[Orn(CH(NH2)2)]YEVDC[Orn(CH(NH2)2)]G[Orn(CH(NH2)2)]GSAC-OH; linker 2-9-16 via TBMB),Kd,"protein: Urokinase-type plasminogen activator, PDB entry 3qn7",0.157 µM (active)
CC(C)C[C@@H]1NC(=O)[C@H](CCCNC(N)N)NC(=O)[C@H](CCCNC(N)N)NC(=O)[C@H]([C@@H](C)O)NC(=O)[C@H](CO)NC(=O)[C@H](CC(C)C)NC(=O)[C@H](CC(=O)O)NC(=O)[C@H](Cc2ccccc2)NC(=O)[C@H](CCC(N)=O)NC(=O)[C@@H](N)CSSC[C@@H](C(=O)O)NC(=O)[C@H](CCCCN)NC1=O,Kd,"protein: cetuximab Fab, PDB entry 4gw1",0.43 µM (active)
CC(C)C[C@@H]1NC(=O)[C@H](C)NC(=O)[C@H](CCCNC(N)N)NC(=O)[C@H](CO)NC(=O)[C@H](CO)NC(=O)[C@H](CC(C)C)NC(=O)[C@H](CC(N)=O)NC(=O)[C@H](Cc2ccc(O)cc2)NC(=O)[C@H](CCC(N)=O)NC(=O)[C@@H](N)CSSC[C@@H](C(=O)O)NC(=O)[C@H](CCCCN)NC1=O,Kd,"protein: cetuximab Fab, PDB entry 4gw5",3.5 µM (active)
OC(C[n+]1cccc(-c2ccccc2)c1)([P+](O)(O)O)[P+](O)(O)O,Kd,"protein: Leshmaniasis major Farnesyl diphosphate synthase, PDB entry 4jzb",0.342 µM (active)
OC(C[n+]1cccc(F)c1)([P+](O)(O)O)[P+](O)(O)O,Kd,"protein: Leshmaniasis major Farnesyl diphosphate synthase, PDB entry 4k10",0.12 µM (active)
Cc1cccnc1NCc1ccccc1O,Kd,"protein: proCaspase-6, PDB entry 4nbk",136 µM (active)
Oc1ccccc1CNc1cc(NCc2ccccc2O)ncn1,Kd,"protein: Caspase-6, PDB entry 4nbn",44 µM (active)
C[C@@H]1OC[C@@H](O)[C@H](O)[C@@H]1O,Kd,"protein: PUTATIVE FUCOSE-BINDING LECTIN PROTEIN(R17A mutant), PDB entry 3zi8",2.2 µM (active)
C=C(CC[C@]12O[C@H](C(=O)O)[C@@](O)(C(=O)O)[C@](C(=O)O)(O1)[C@H](OC(=O)/C=C/[C@@H](C)C[C@@H](C)CC)[C@H]2O)[C@@H](OC(C)=O)[C@H](C)Cc1ccccc1,Kd,"protein: Dehydrosqualene synthase, PDB entry 3vje",0.0097 µM (active)
same,Kd,"protein: Squalene synthase, PDB entry 3vjc",0.0189 µM (active)
C=CCN(Cc1ccccc1C(=O)NCc1ccc(OC)cc1)Cc1ccc2c(c1C(=O)O)OC[C@H](CCC(=O)O)O2,Kd,"protein: INTEGRASE, PDB entry 4ceb",1080 µM (active)
COc1ccc(CNC(=O)c2cc3ccccc3cc2CN(C)Cc2cccc(OC)c2C(=O)O)cc1,Kd,"protein: HIV integrase, PDB entry 4cig",214 µM (active)
COc1ccc(CNC(=O)c2cc3c(cc2CN(C)Cc2cccc(OC)c2C(=O)O)OCO3)cc1,Kd,"protein: HIV integrase, PDB entry 4cjr",793 µM (active)
O=C(O)CCC(=O)C1=CC=C[C@@H](O)[C@@H]1C(=O)O,Kd,"protein: E. Coli 2-succinyl-6-hydroxy-2,4-cyclohexadiene-1-carboxylate synthase (MenH), PDB entry 4myd",28 µM (active)
Nc1ccc(C(=O)N[C@@H](C(=O)NO)c2ccc(-n3cccn3)cc2)cc1,Kd,"protein: M17 leucyl aminopeptidase A-M17, PDB entry 4r7m",0.011 µM (active)
COC(=O)N1CC[C@@H]2[C@H]1CCC[C@@]2(O)C#Cc1cccc(C)c1,Kd,"protein: Metabotropic glutamate receptor 5, Lysozyme, Metabotropic glutamate receptor 5 chimera, PDB entry 4oo9",0.00086 µM (active)
CO[C@@H]1O[C@@H](C(=O)O)[C@@H](O[C@H]2O[C@H](COS(O)(O)O)[C@@H](O)[C@H](O)[C@H]2NS(O)(O)O)[C@H](O)[C@H]1OS(O)(O)O,Kd,"protein: Fibroblast growth factor 2 FGF2, PDB entry 4oef",17.5 µM (active)
O=C(O)[C@@H]1O[C@@H](O)[C@H](OS(O)(O)O)[C@@H](O)[C@@H]1O[C@H]1O[C@H](COS(O)(O)O)[C@@H](O[C@@H]2O[C@@H](C(=O)O)[C@@H](O[C@H]3O[C@H](COS(O)(O)O)[C@@H](O[C@@H]4O[C@@H](C(=O)O)[C@@H](O[C@H]5O[C@H](COS(O)(O)O)[C@@H](O)[C@H](O)[C@H]5NS(O)(O)O)[C@H](O)[C@H]4OS(O)(O)O)[C@H](O)[C@H]3NS(O)(O)O)[C@H](O)[C@H]2OS(O)(O)O)[C@H](O)[C@H]1NS(O)(O)O,Kd,"protein: SONIC HEDGEHOG PROTEIN, PDB entry 4c4n",0.8 µM (active)
CO[C@@H]1O[C@@H](C(=O)O)[C@@H](O[C@H]2O[C@H](COS(O)(O)O)[C@@H](O)[C@H](OS(O)(O)O)[C@H]2NS(O)(O)O)[C@H](O)[C@H]1OS(O)(O)O,Kd,"protein: Fibroblast growth factor 2 FGF2, PDB entry 4oeg",9.01 µM (active)
CO[C@@H]1O[C@@H](C(=O)O)[C@@H](O[C@H]2O[C@H](CO)[C@@H](O)[C@H](OS(O)(O)O)[C@H]2NS(O)(O)O)[C@H](O)[C@H]1OS(O)(O)O,Kd,"protein: Fibroblast growth factor 2 FGF2, PDB entry 4oee",1.73 µM (active)
O=C(O)[C@H]1CCCN1C(=O)CCCCC(=O)N1CCC[C@@H]1C(=O)O,Kd,"protein: Serum Amyloid P Component, PDB entry 4avt",0.0088 µM (active)
CC(C)[C@@H]1NC(=O)[C@@H](NC(=O)[C@H](Cc2ccc(O)cc2)NC(=O)[C@@H]2CCCN2C(=O)[C@H](C)N)CSSC[C@@H](C(N)=O)NC(=O)[C@H](CO)NC(=O)[C@H](Cc2c[nH]c3ccccc23)NC(=O)[C@H](CO)NC(=O)CCNC(=O)[C@H](CCCN=C(N)N)NC(=O)[C@H](Cc2ccc(O)cc2)NC1=O,Kd,"protein: Ephrin type-A receptor 4 EphA4 LBD, PDB entry 4w4z",0.03 µM (active)
CC(C)[C@@H]1NC(=O)[C@@H](NC(=O)[C@H](Cc2ccc(O)cc2)NC(=O)[C@@H]2CCCN2C(=O)[C@H](C)N)CSSC[C@@H](C(=O)O)NC(=O)[C@H](CO)NC(=O)[C@H](Cc2c[nH]c3ccccc23)NC(=O)[C@H](CO)NC(=O)CNC(=O)[C@H](CCCN=C(N)N)NC(=O)[C@H](Cc2ccc(O)cc2)NC1=O,Kd,"protein: Ephrin type-A receptor 4 EphA4 LBD, PDB entry 4w50",1.4 µM (active)
